Screening data from PubChem.
D1 potentiator – Potentiators of Human D1 Dopamine Receptor: qHTS | HEK293 TREx D1 cells, calcium flux, dopamine EC20 potentiation | potentiation, % at 10 µM | 0.036% of 360,000 active; in the data active means potentiation above about 30%; further: 0% is about no effect
TRHR agonist – qHTS for Small Molecule Agonists and Allosteric Enhancers of Human TRH Receptor: Primary Screen for Agonists. Thyrotropin-releasing hormone receptor (Homo sapiens), P34981. TRHR cells, calcium flux fluo-8, FDSS agonist mode. activation, % at 2 µM. 0.18% of 360,000 active. AID 493084, 2011; further: 0% is about no effect
Target sequence (P34981 whole entry, looked up): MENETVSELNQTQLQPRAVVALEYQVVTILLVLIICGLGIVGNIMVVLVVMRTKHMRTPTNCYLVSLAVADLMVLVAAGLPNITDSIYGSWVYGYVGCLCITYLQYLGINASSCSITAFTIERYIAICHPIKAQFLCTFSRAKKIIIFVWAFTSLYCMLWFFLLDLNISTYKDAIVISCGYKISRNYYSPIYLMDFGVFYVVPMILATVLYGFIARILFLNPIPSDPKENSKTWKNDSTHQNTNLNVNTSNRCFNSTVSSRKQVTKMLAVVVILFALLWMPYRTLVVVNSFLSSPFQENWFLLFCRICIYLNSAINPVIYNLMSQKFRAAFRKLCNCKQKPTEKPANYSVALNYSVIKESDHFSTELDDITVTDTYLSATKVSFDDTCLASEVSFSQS
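Read-out: compound-evoked intracellular calcium rise in TRHR cells, fluo-8 dye, kinetic FDSS fluorescence at 1 s/cycle following a 10-cycle baseline. Cells cultured overnight before dye loading (30 min–1.5 h, RT).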
D1 agonist – Allosteric Agonists of the Human D1 Dopamine Receptor: qHTS | HEK293 T-REx D1 cells, calcium flux, agonist mode | activation, % at 2 µM | 1% of 360,000 active | AID 504660, 2011; further: 0% is about no effect
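Tetracycline-induced HEK293 TREx D1 cells, force-coupled to calcium signalling, were dye-loaded with a no-wash calcium kit. Compound was pin-added after a 10 s baseline. Fluorescence was read kinetically at 1 cycle/s for 180 s, with calcium rises flagged as agonism.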
D1 antagonist – Antagonist of Human D 1 Dopamine Receptor: qHTS; D(1A) dopamine receptor (Homo sapiens), P21728; HEK293 TREx D1 cells, calcium flux, dopamine EC80; hits give low values; activity change, negative = inhibition, % at 10 µM; 3.2% of 360,000 active; AID 504652, 2011; in the data active means activity change below about -30%; further: on the % scale 0 is the no-effect control and ±100 the full control effect
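Compound effects on dopamine-evoked calcium signalling were measured in tetracycline-induced HEK293 Trex D1 cells. Dopamine at EC80 followed a 180 s compound pre-read, and fluorescence was tracked kinetically for 180 s more.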
TRHR enhancer – qHTS for Small Molecule Agonists and Allosteric Enhancers of Human TRH Receptor: Primary Screen for Enhancers | TRHR cells, fluo-8 calcium fluorescence, EC20 TRH enhancement | enhancement, % at 2 µM | AID 493056, 2011 | 0.66% of 360,000 active | Thyrotropin-releasing hormone receptor (Homo sapiens), P34981; in the data active means enhancement above about 30%; further: 0% is about no effect
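TRHR-expressing cells loaded with fluo-8 calcium dye were read kinetically (ex 480/em 530) during compound addition, then stimulated with an EC20 of TRH (10 nM final). Enhancement of the Gq-mediated intracellular calcium response was scored.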
USP1-UAF1 inh – Inhibitors of USP1/UAF1: Primary Screen | Potency, µM (series often up to 57.1 µM), inactives show at the top dose activity change, negative = inhibition, most hits filed as inhibitors | 0.23% of 390,000 active | recombinant USP1/UAF1, Ub-Rhodamine cleavage fluorescence | AID 743255, 2014 | Ubiquitin carboxyl-terminal hydrolase 1 (Homo sapiens), O94782; active means well fitted inhibition curve with a large enough effect; inconclusive means small, poorly fitted or top-dose-only effect; inactive means no such curve, though single readings can be large or run the other way; further: potency means the concentration at half of the fitted maximal effect; on the % scale 0 is the no-effect control and ±100 the full control effect; nearly all actives have a fitted effect of over 60% in size
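USP1/UAF1 complex at 1 nM was preincubated with compound for 15 min at room temperature, then Ub-Rho substrate (150nM final) was added. Fluorescence (480/540 nm) was read kinetically, 6 reads every 60 seconds.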
Starred values were filed as active, the others as inactive; ? = inconclusive; / = no result given. A selection: hits, their analogues and other compounds. The true share with any hit is near 4.4%. Unless noted, no stated cut-off is given here; in the data, active means activation above about 30%; inactive means the rest.

SMILES | D1 potentiator | TRHR agonist | D1 agonist | D1 antagonist | TRHR enhancer | USP1-UAF1 inh
COc1ccc(-c2nc3c4ccccc4n(CC(=O)N4CCN(c5ccc(F)cc5)CC4)c(=O)n3n2)cc1 | 0 | 0 | 4 | / | 4 | -13%
O=S(=O)(NCCC1=CCCCC1)c1ccc(Br)cc1 | -11 | 0 | 2 | -30* | -3 | -13%
COc1ccc(NC(=O)C(NC(=O)/C=C\c2ccc3c(c2)OCO3)c2ccccc2)cc1 (configuration not stated) | -1 | 1 | 5 | 3 | 0 | -16%
CN1CCc2c(sc3c2C(=O)NC(c2ccc(OC(=O)c4ccc(Cl)cc4)cc2)N3)C1 (configuration not stated) | 1 | 71* | 145* | 0 | 1 | ?
CN(C)CCCNc1nc2sc3c(c2c(=O)n1CCc1ccccc1)CCCCC3 | -3 | 9 | 59* | -24 | -3 | -5%
CCc1ccccc1NC(=O)CSc1nnc(C2CC2)n1CC1CCCO1 (configuration not stated) | 10 | -2 | 1 | 6 | 31* | 1%
Cc1ccc(Cn2cnc3sc4c(c3c2=O)CCC4)c(C)c1 | 38* | 0 | -1 | 8 | 0 | -10%
Cc1ccc(NC(=O)Cn2nc([N+](=O)[O-])c(Br)c2C)cc1C | -5 | 1 | 9 | -33* | -3 | ?
O=c1[nH]c(N2CCN(c3ccccc3)CC2)nc2c1CCC2 | 1 | 0 | 2 | -5 | -3 | -24%
CCOc1ccc(-n2c(C)nc3cc(C(=O)NCCN4CCOCC4)ccc32)cc1 | 4 | 0 | 1 | 3 | -9 | 0%
O=C(CCS(=O)(=O)c1cccc2nonc12)N1CC(=O)N(CCc2ccccc2)C(=O)C1 | -2 | 0 | 11 | -91* | 2 | -23%
Clc1ccccc1C(c1ccccc1)(c1ccccc1)n1ccnc1 | 5 | 0 | 6 | -34* | -3 | -17%
Cc1ccc(S(=O)(=O)N2CCC(C(N)=O)CC2)cc1[N+](=O)[O-] | -1 | 0 | -3 | -39* | -3 | -19%
CCn1nc(C)c(CN2CCC(C(=O)Nc3cccc(-c4cccc(F)c4)c3)CC2)c1C | -4 | 1 | 37* | -20 | 0 | -4%
CCOC(=O)c1cnc(N2CCN(c3cccc(C)c3C)CC2)c2ccccc12 | -3 | 0 | 1 | -3 | 15 | -23%
O=C1C=C(N2CCOCC2)c2cccc3cccc1c23 | / | / | / | / | / | -23%
COc1cccc(CNC(=O)C(=O)NCC(c2cccs2)S(=O)(=O)c2cccs2)c1 (configuration not stated) | -3 | 0 | 6 | / | 0 | -22%
COc1cc(C)ccc1OCCOCCOc1ccccc1[N+](=O)[O-] | -7 | -1 | 3 | -16 | -3 | -14%
O=C(COC(=O)C1C2CC3OC(=O)C1C3C2)Nc1ccc(F)cc1 (configuration not stated) | -5 | 0 | 0 | 3 | 1 | -16%
Cc1ccc2oc(=O)n(CCNC(=O)Nc3ccc(Cl)cc3)c2c1 | 0 | 0 | 1 | -28 | 9 | -10%
CC(=Nc1ccc(O)cc1)c1sc2ccccc2c1O | 1 | 13 | 53* | 0 | 13 | 113%
COc1ccc(C2CC(c3ccc(F)cc3)=NN2c2ccccc2)cc1OC (configuration not stated) | 1 | 2 | 6 | -78* | -2 | ?
N#CCN=C(c1ccccc1)c1ccccc1 | 2 | 0 | -1 | -47* | -4 | ?
COc1ccccc1NC(=O)/C(=C\c1cccnc1)NC(=O)c1ccc(C)cc1 | 3 | 0 | 2 | -32* | -2 | -26%
CC(=O)c1ccc(NC2=NS(=O)(=O)c3ccccc32)cc1 | -1 | 0 | 1 | -8 | 0 | 3%
SMILES | D1 potentiator | TRHR agonist | D1 agonist | D1 antagonist | TRHR enhancer | USP1-UAF1 inh
CCOC(=O)CNC(=O)c1cc2c(=O)n(CC)c3ccccc3c2s1 | 1 | 0 | -1 | 3 | 1 | -20%
C=C[C@@H]1c2ccccc2N(S(=O)(=O)c2ccc(C)cc2)[C@H](c2ccc(C(F)(F)F)cc2)C1(C#N)C#N | -4 | 0 | 2 | -32* | 0 | ?
Cc1ccc(S(=O)(=O)N2CCOCC2)cc1C(=O)NC(=S)N1CC(C)OC(C)C1 (configuration not stated) | 0 | -1 | 0 | -35* | -1 | -13%
CCOc1ccc2nc(C)cc(Nc3ccccc3OCC)c2c1 | -1 | -1 | 25 | -49* | 11 | -11%
COc1ccc(-c2ccc3c(c2)S(=O)(=O)c2cccc(C(=O)NC4CCCCC4)c2C3=O)cc1OC | 1 | 1 | 2 | 11 | 1 | 24%
COc1ccc2oc(C(=O)N3CCN(C(=O)c4ccco4)CC3)c(C)c2c1 | -14 | 0 | 3 | -36* | -4 | 0%
CCNc1ccc(C(=O)OCC(=O)NC(=O)NCC(C)C)cc1[N+](=O)[O-] | -2 | -2 | 1 | -16 | 6 | ?
C/C(CC(=O)Nc1ccccc1)=N\NC(=O)COc1ccc(C)cc1Br | -1 | 0 | -3 | 7 | 34* | -25%
O=C(NC1CCCc2c1cnn2-c1ccc(F)cc1F)c1cnccn1 (configuration not stated) | 7 | -1 | 5 | -4 | 2 | -16%
COc1ccccc1N=C1NC(=O)/C(=C/c2ccc(N(C)C)cc2)S1 | -7 | 22 | 108* | -22 | 0 | -14%
COc1cccc(CNC(=O)c2ccc3nc(-c4ccccc4)c(-c4ccccc4)nc3c2)c1OC | 0 | 0 | 3 | 6 | 2 | -14%
CCOc1ccc(NC(=O)Cn2sc3nc(C)cc(C)c3c2=O)cc1 | -3 | 1 | 2 | -18 | 10 | -12%
Cc1cc(C(=O)Nc2ccc(C)c(S(=O)(=O)N3CCOCC3)c2)c(C)o1 | -2 | 0 | -1 | 0 | 1 | -5%
COC(=O)c1ccccc1NC(=O)CCCn1c(=O)c2cccn2c2cccnc21 | -3 | -1 | 1 | -7 | 1 | 6%
COc1ccc(NC(=O)Nc2cccc([N+](=O)[O-])c2)cc1Cl | -20 | 3 | 20 | -57* | -1 | -24%
CC(C)C[C@H](N)c1cn([C@@H](CCCCN)C(=O)N2CCNCC2)nn1 | 2 | 0 | 0 | 0 | 31* | 0%
CCc1cccc(C)c1NC(=O)Cn1ccn(Cc2ccc(Cl)cc2)c(=O)c1=O | -2 | 0 | 3 | -8 | -4 | 19%
Nc1nc(COC(=O)c2ccc3c(c2)OCCO3)nc(Nc2ccccc2)n1 | -6 | 0 | 33* | -31* | 3 | -20%
